Most compounds without a hit are left out; they make up all but 20% or so of the library.
Shiga inhibitor: inhibitors of Shiga toxin in Vero cells; AID 2315; actives 9.2% (n = 290,000); inhibition, % at 38.7 µM; Vero cells, Shiga toxin protein synthesis inhibition reporter; in the data active = inhibition mostly above about 28%, no sharp cut-off; inactive = mostly below about 43%; also: 0% is about no effect
Pf growth 96h: inhibits malaria parasite growth, 96 h; AID 504834; P. falciparum luciferase reporter growth, 96 h; actives 6.9% (n = 320,000); Potency, µM (series often up to 28.7 µM), for the others: top-dose activity change, negative = inhibition, usual class: inhibitors; also: potency is read from the fitted curve at half-maximal effect; % is scaled to controls: 0 for no effect and ±100 for the full control effect
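Readout is luminescence from an integrated firefly luciferase in P. falciparum. Red cells, 2% hematocrit and 0.05% parasitemia final, were cultured with compound through two parasite generations (96 hours) at 37 C, 5% CO2.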
Pf growth 48h: P. falciparum growth inhibition at 48 hours (one generation); P. falciparum luciferase growth in erythrocytes, 48 h; Potency, µM (titrated, usually from 28.7 µM), for the others: top-dose activity change, negative = inhibition, hits mostly inhibitors; actives 5.9% (n = 310,000); AID 504832; also: potency is read from the fitted curve at half-maximal effect; % is scaled to controls: 0 for no effect and ±100 for the full control effect
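Erythrocytes infected with P. falciparum carrying an integrated firefly luciferase reporter (2% hematocrit, 0.1% parasitemia final) were exposed to compounds in RPMI 1640 with 0.5% Albumax at 37 C, 5% CO2. Growth inhibition was scored as reduced luminescence.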
Cycloheximide cs: counter-screen for Shiga toxin inhibitors: cycloheximide protein synthesis inhibition; cell reporter, cycloheximide protein synthesis inhibition counterscreen; max response, %; actives 12% (n = 300,000); in the data active = max response mostly above about 13%, no sharp cut-off; inactive = mostly below about 14%; also: read at 38.3 µM for the half of the compounds with a filed dose; 0% is about no effect
HCMV antiviral: inhibitors of human cytomegalovirus | actives 4.5% (n = 410,000) | HFF cells, HCMV-luciferase reporter, 72 h; active compounds read low | AID 1259415 | activity change, negative = inhibition, % at 57.5 µM; in the data active = activity change below about -60%; inconclusive = no clear call, values can overlap the other calls; inactive = above about -39%; also: % is scaled to controls: 0 for no effect and ±100 for the full control effect
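Two-dose cell screen: HFF monolayers treated with compounds and infected with luciferase-expressing HCMV at 1 PFU/cell, 72 h at 37C, then lysed for luciferase measurement.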
Starred values were filed as active, the others as inactive; i = inactive; ? = inconclusive; / = not tested or not shown; ! = a repeat was not active; [ ] = remark or other dose. Unless noted, calls follow the shape of the dose curve; as a rule, active = well fitted inhibition curve with a large enough effect; inconclusive = small, poorly fitted or top-dose-only effect, or another doubt; inactive = no such curve, though single readings can be large or run the other way.

SMILES | Shiga inhibitor | Pf growth 96h | Pf growth 48h | Cycloheximide cs | HCMV antiviral
O=S(=O)(Nc1cccc(-c2ccc(N3CCCC3)nn2)c1)c1ccccc1C(F)(F)F | / | / | / | / | 7
CCOC(=O)C1Oc2ccccc2C(c2ccoc2)=C1C(=O)OC (centres undefined) | i | / | / | 16 | /
CNC(C(=O)c1ccccc1)C(OC(C)=O)c1cccc([N+](=O)[O-])c1 (centres undefined) | -7 | 2.9µM* | ? | 4 | 27
CC(=O)Nc1cccc(-c2nnc(-c3ccccc3)o2)c1 | 106* | / | 28% | 45* | 113
CCc1nc(NC(C)C)c2oc3ccccc3c2n1 | 37 | -5% | 0% | -1 | -3
COc1ccc(OC)c(CN2CCN(C(=O)c3ccco3)CC2)c1 | -6 | ? | 15% | -2 | -20
O=S(=O)(Nc1ccc(F)cc1)N1CCOCC1 | 4 | 32% | 8% | 34* | -12
CN(C)CCSc1nc(N)c2c3c(sc2n1)CN(C)CC3 | -6 | ? | 4.1µM* | 11 | 6
O=C(c1ccc2c(c1)CCN2S(=O)(=O)c1ccc(Cl)cc1)N1CCN(c2ccccc2F)CC1 | / | / | / | / | -21
CCN1CCN(c2ccc(S(=O)(=O)N3CCCCC3)cc2NC(=O)c2ccc(C)c(C)c2)CC1 | / | / | / | / | -22
C=CCn1c(C)cc(C(=O)COC(=O)CNC(=O)c2ccccc2)c1C | 11* | 133% | 190% | 114* | ?
COc1cccc(/C=N/Nc2nc(Nc3ccc([N+](=O)[O-])cc3)nc(N3CCCC3)n2)c1O | 28 | 40% | ? | 11 | ?
CC(=O)c1cccc(OCC(O)CNCCc2ccc(Cl)cc2)c1 (centres undefined) | 2 | 15% | -23%[0.00184 µM] | -2 | 46
O=C(NCc1ccccn1)Nc1ccc2c(c1)OCO2 | 101* | 9% | 74% | 57* | 32
Cc1nc(-n2nc(C)c(CCC(C)C)c2C)sc1C(=O)Nc1cccc(Cl)c1C | / | / | / | / | 21
CCCCCCCCCCCCCCCC[N+](C)(C)C | / | 2.9µM* | 4.1µM* | / | -94*
Cc1ccc(C(=O)NNC(=O)CSc2nnc3c(n2)[nH]c2ccc(C)cc23)cc1 | 44 | 162% | 7% | -3 | /
Cc1noc(C)c1C(=O)Nc1ccccc1-c1ccccc1 | 12 | / | 23% | 2 | -15
COc1ccc(F)cc1S(=O)(=O)N1CCN(C(=O)c2ccco2)CC1 | -6 | 10µM* | 1% | -1 | 11
O=C1CN(C(=O)COc2ccc(F)cc2Br)c2ccccc2N1 | 36* | ? | ? | 15 | ?
COc1ccc(CNC(=O)c2cc3c(=O)n(C)c4ccccc4c3n2C)c(OC)c1 | / | / | / | / | -4
COc1cc(-c2nc(CN3CCN(c4ncccn4)CC3)c(C)o2)ccc1F | 36 | -95% | -3% | 17 | 7
O=C1NCCN1C(=O)N1CCC[C@@H]1c1noc2cc3ccccc3cc12 | / | / | / | / | 3
C=CCn1c(C)cc(C(=O)CSc2nnc(NC(C)C)s2)c1C | 4 | 4.7µM* | ? | 8 | 9
COCCCNC(=O)c1ccccc1Oc1ccccc1 | 12 | 29% | ? | -3 | 24
SMILES | Shiga inhibitor | Pf growth 96h | Pf growth 48h | Cycloheximide cs | HCMV antiviral
Cc1ccc(/C=N/OC(=O)c2nn(C)cc2Cl)cc1 | 89* | -23% | 6% | 55* | -33
Cc1cccc(C#Cc2ccccc2)n1 | / | 154% | 102% | / | -65*
Cc1cc(OCC(=O)Nc2sc3c(c2C(N)=O)CCCC3)ccc1C(C)C | / | / | / | / | -14
O=c1c2ccccc2nc(/C=C/c2ccccc2)n1-c1ccccc1O | -4 | ? | 9.3µM* | -1 | -95*
Cc1ccc(Cc2c(C)nc3c(-c4ccccc4)c(C)[nH]n3c2=O)cc1 | / | / | / | / | -73*
Cc1cc(C(=O)Nc2ccccc2C)n(-c2ccccc2)n1 | -6 | 10% | 6%[0.00184 µM] | -2 | ?
Cc1ccc(O)c(CN2CCN(c3ccccc3)CC2)c1 | 11 | 90% | 2.6µM* | -2 | -19
COc1cc(NC(=O)COC(=O)/C=C/c2c(C)nn(-c3ccc(F)cc3)c2Cl)cc(OC)c1 | 10 | -1% | -16% | 2 | -8
Cc1ccc(C(=O)c2cn(Cc3ccccc3)c3nc(C)ccc3c2=O)cc1 | / | / | / | / | -73*
CC(=O)c1ccc(NC(=O)c2cn(-c3ccccc3)nc2-c2ccc(Br)cc2)cc1 | / | / | / | / | -1
Cc1cc(NCc2ccncc2)ccc1Br | 16 | ? | 17% | 13 | -19
Cc1cc(C)c2[nH]c(=O)c(C(c3nnnn3C(C)(C)C)N(Cc3ccco3)CC3CCCO3)cc2c1 (centres undefined) | -4 | 1.9µM* | / | 10 | 16
CC(O)/C=C/C1OC(=O)CC1Nc1ccc(C=O)cc1 (centres undefined) | -13 | 7.4µM* | 42% | 1 | 0
CCCN(C(=O)c1coc(=O)c2ccccc12)c1ccccc1C | / | / | / | / | -2
CC(=O)Nc1ccc(NC(=O)c2cc(=O)c3ccccc3o2)cc1 | -8 | 21% | 48% | -4 | -85*!
COc1ccccc1-c1ccc(/C=C2\C=CC(=O)O2)o1 | 92* | 0% | 7% | 45* | 99
COCCn1c(-c2ccc(OC)cc2)nc2ccccc21 | -1 | ? | / | 16* | 13
CCOC(=O)c1[nH]c(Cc2[nH]c(C(=O)OCC)c(C)c2CCC(=O)OC)c(CCC(=O)OC)c1C | -9 | 89% | 1.7µM* | -1 | -23
COCCCNC(=O)C1CCCN(S(=O)(=O)c2ccc3c(c2)oc(=O)n3C)C1 (centres undefined) | / | / | / | / | -4
O=C(N/N=C/c1ccoc1)c1ccccc1F | 90* | ? | 58% | 75* | -2
COc1ccc(C2=CC(c3ccc(OC)c(OC)c3)c3c(c4ccccc4oc3=O)O2)cc1OC (centres undefined) | 41 | 8.3µM* | 2.6µM* | 1 | -64*
CCSCCc1nnc(NC(=O)Nc2cccc(C(F)(F)F)c2)s1 | -8 | ? | 5.2µM* | -2 | -83*
Cc1ccc(NC(=O)CSc2nnc(NC(=O)NC3CCCCC3)s2)cc1 | / | / | / | / | 94
O=C(CSCc1c[nH]c(=O)[nH]c1=O)OCC(=O)c1ccc(Br)cc1 | 5 | 66% | 1% | -1 | -36
COC(=O)C1=C(c2ccc(F)cc2OCc2ccccc2)C[C@@H]2CC[C@H]1N2C(=O)NCCNC(C)=O | / | ? | ? | / | -25
COC(=O)C(C)Sc1nnc2cc(C)c3cc(C)cc(C)c3n12 (centres undefined) | / | / | / | / | 1

Bioassay records from PubChem BioAssay.
